Test in all cases: NCI-60 one-dose screen, 48 h (100 = growth as untreated, 0 = no growth, -100 = all killed)
Common to all, as to settings: 10 µM

The subject of experiment [1] is BT-549 breast.
Experiment [2] concerns MDA-MB-435 melanoma.
Experiment [3] concerns SW-620 colon.
Experiment [4] relates to HCC-2998 colon.
Experiment [5] has as its system KM12 colon.
Experiment [6] concerns MDA-MB-468 breast.
In experiment [7] the test system is MCF7 breast.
Experiment [8] concerns HCT-116 colon.

Where “and” joins values, the source holds several entries; their conditions need not be identical. Equal entries are not always repeated. The panel holds about 83,000 compounds, 20% with a hit somewhere; the sample as a whole holds those more often.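 48-hour exposure, single concentration, 96-well plates; percent growth endpoint where 0 means no net growth. Active: below 10.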 Calls of active or inactive are those of the source.

In PubChem BioAssay (NCI) one finds growth data, which are given here for 4 compounds.

Take `O=C(Nc1cccc([N+](=O)[O-])c1)Nc1cccc([N+](=O)[O-])c1`: the growth was 67.1% (inactive) in experiment [1]; 90.3% (inactive) in experiment [2]; 87.9% (inactive) in experiment [3]; 88% (inactive) in experiment [4]; 70.6% (inactive) in experiment [5]; 7.95% (active) and 24.6% (inactive) in experiment [6].

For the compound `O=C(Nc1ccncc1)c1ccc(-n2c(=O)[nH]c3ccccc3c2=O)cc1`, the growth in experiment [1] is 92.6% (inactive); in experiment [2] it was 103% (inactive); in experiment [3], 101% (inactive); in experiment [7], 92.3% (inactive); in experiment [8], 99.1% (inactive); in experiment [4] it was 107% (inactive). Moreover, the growth in experiment [5] was 110% (inactive); in experiment [6], 69.6% (inactive).

For the compound `OCc1[nH]nc2cc(Nc3ncc4ccc(Br)c(OC5CCC(O)CC5)c4n3)ccc12` (centres undefined), the growth in experiment [1] is -42.5% (active); in experiment [2], -15.7% (active); in experiment [3], -18.6% (active); in experiment [7] it was -74.7% (active); in experiment [4], -49% (active); in experiment [5], 2.85% (active). In experiment [6], the growth is -87.8% (active).

As to `Cc1cc(C)cc(Oc2cccc(-c3c(C)nnn3C3CCN(CCN(C)C)CC3)n2)c1`, the growth in experiment [1] was 9.68% (active); in experiment [2], 20.7% (inactive); in experiment [3], 45.9% (inactive); in experiment [7], 6.99% (active); in experiment [8], 15.2% (inactive); in experiment [4] it was 0.234% (active). Moreover, the growth in experiment [5] was 37% (inactive); in experiment [6] it was -20.2% (active).
